# OTUD3 inh: inhibitors of human OTUD3 deubiquitinase; Q5T2D3; purified OTUD3, Ub-rhodamine fluorescence, 2 h; inhibition, % at 25 µM; 0.7% of 47,000 active
# USP28 inh: human USP28 deubiquitinase inhibition. Q96RU2. purified USP28, Ub-rhodamine cleavage fluorescence, 30 min. inhibition, % at 25 µM. 3% of 47,000 active. AID 1645857
# USP17 block: human USP17-like deubiquitinase inhibition. A8MUK1. purified USP17, Ub-rhodamine cleavage fluorescence, 3 h. inhibition, % at 50 µM. 6.5% of 47,000 active. AID 1645855
# USP30 block: human USP30 deubiquitinase inhibition; inhibition, % at 25 µM; Q70CQ3; purified USP30, Ub-rhodamine cleavage fluorescence; 5.3% of 47,000 active
# Target sequence (Q70CQ3 whole entry, looked up): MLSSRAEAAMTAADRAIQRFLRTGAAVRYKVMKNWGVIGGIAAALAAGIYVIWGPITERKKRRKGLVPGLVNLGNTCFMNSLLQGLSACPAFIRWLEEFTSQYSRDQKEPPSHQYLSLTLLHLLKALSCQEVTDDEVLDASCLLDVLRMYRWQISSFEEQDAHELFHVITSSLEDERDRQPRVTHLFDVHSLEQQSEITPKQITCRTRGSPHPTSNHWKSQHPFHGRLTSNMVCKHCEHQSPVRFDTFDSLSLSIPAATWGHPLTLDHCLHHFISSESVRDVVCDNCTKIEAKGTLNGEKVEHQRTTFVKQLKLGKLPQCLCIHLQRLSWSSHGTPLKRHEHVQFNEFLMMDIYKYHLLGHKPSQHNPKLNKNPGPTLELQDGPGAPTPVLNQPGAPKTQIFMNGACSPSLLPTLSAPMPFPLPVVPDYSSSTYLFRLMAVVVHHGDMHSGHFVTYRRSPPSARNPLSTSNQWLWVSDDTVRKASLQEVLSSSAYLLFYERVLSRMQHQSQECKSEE
# * = called active by the depositor; / = no result shown. Hits are enriched below; roughly 12% of the tested compounds scored in any of these assays. Cut-off read from the data, not from the text of the source: active = inhibition above about 30%; inactive = the rest.
SMILES,OTUD3 inh,USP28 inh,USP17 block,USP30 block
COC(=O)c1c(NC(=O)CNCc2ccccc2Cl)sc2c1CCCCC2,5,-2,4,-15
Cn1cccc1C(=O)N1CCN(C2CCN(CCCc3ccccc3)CC2)C(=O)C1,-8,-19,-4,-24
CCCc1cnc2c(c1SCC(=O)N1CCCCC1)c(=O)n(C)c(=O)n2C,2,-11,-9,1
O=[N+]([O-])c1ccc(-c2nc3ccccn3c2Br)cc1,12,7,39*,44*
O=C(CNC(=O)c1cc2ccccc2o1)Nc1ccc(Cl)c(C(F)(F)F)c1,-31,-47,-33,-138
CC(CCc1ccccc1)NC(=O)Cn1cccc1C(=O)c1ccccc1 (stereo unspecified),4,38*,14,15
Cc1cc(NC(=O)c2cc(-c3ccccn3)n[nH]2)ccc1Br,-7,-8,-13,-13
COC(=O)c1ccccc1NC(=O)c1sccc1Oc1ccc(F)cc1[N+](=O)[O-],15,7,12,19
COc1ccc(-n2c(N(C)C)nc3cc(C(=O)NC4CC4)sc32)cc1,-5,42*,4,-5
CC(OC(=O)c1ccc(N(C)C)cc1)C(=O)Nc1ccc2c(c1)OCCO2 (stereo unspecified),5,26,40*,18
Cc1c(C)c(C)c2[nH]c(-c3ccc4c(c3)OCO4)nc2c1C,-2,2,47*,49*
Cc1nc2ccc(NC(=O)COc3ccccc3[N+](=O)[O-])cc2s1,-2,6,/,57*
Cc1cc(=O)n(CC(=O)NCc2ccc(F)cc2F)c(N2CCOCC2)n1,-3,-6,4,-34
Fc1ccc(Oc2nc(CN3CCOCC3)nc3sc4c(c23)CCCC4)c(Cl)c1,-9,58*,4,-28
O=C(OCC(=O)N1CCCc2ccccc21)c1ccc(O)cc1,0,2,-7,2
CC(Nc1ncnc2c1sc1nc(N3CCOCC3)c3c(c12)CCC3)c1ccccc1 (stereo unspecified),-5,-1,51*,-9
O=C(CSc1ncnc2c1oc1ccccc12)NC1CCCCC1,14,11,11,33*
CCCN(CC(=O)Nc1ccccc1C)CC(=O)Nc1cccc2ccccc12,26,19,19,37*
CCOc1cc(=O)c(C(=O)Nc2ccc(C#N)cc2)nn1-c1ccccc1,-9,-10,-3,0
O=C1c2ccccc2-n2c1nc1ccccc1c2=O,-14,-7,50*,-12
COc1ccccc1NS(=O)(=O)c1cc([N+](=O)[O-])ccc1NCC1COc2ccccc2O1 (stereo unspecified),4,12,6,22
CCCCOc1cccc(C(=O)Nc2ccc(OCC)c3ncccc23)c1,5,18,47*,1
COCCCN1CCS(=O)(=O)c2c(Cl)c(F)nc(Oc3ccccc3)c21,-7,7,41*,-2
O=C(CN1C(=O)CSc2cccn2-c2ccccc21)NCc1ccc(Cl)cc1,24,21,40*,10
COc1ccc(C)cc1NC(=O)c1cc(-c2ccncc2)n[nH]1,-5,-9,-5,-25
SMILES,OTUD3 inh,USP28 inh,USP17 block,USP30 block
O=C(O)c1cc([N+](=O)[O-])ccc1N1CCC(Cc2ccccc2)CC1,11,5,0,31*
O=C(NCc1cccc(C(F)(F)F)c1)c1ccc(-n2cccn2)nc1,8,6,7,32*
COc1ccc(OC)c(S(=O)(=O)Nc2cccc(-c3nc4cccnc4s3)c2)c1,-7,9,-11,-44
O=C(c1cnc2n1CC(c1cccc(C(F)(F)F)c1)CC2)N1CCNCC1 (stereo unspecified),7,4,-39,30*
O=c1c2cc([N+](=O)[O-])ccc2nc(CN2CCN(c3ccccn3)CC2)n1-c1ccccc1F,30*,25,22,61*
COc1cccc([C@@H]2C[C@]3(C)NC(=O)CCCC[C@@H]3N2CC(=O)Nc2cn(C)nc2C)c1,-78,-110,-117,-363
O=C(Nc1cccc(Cl)c1)N1CCc2[nH]cnc2C1c1ccncc1 (stereo unspecified),-4,-3,-3,-7
O=C(NCc1ccccc1F)C1CCN(c2cnc(N3CCOCC3)nc2)CC1,-9,-11,-93,-37
CCOC(=O)c1ccccc1NC(=O)Cc1c(C)n(C(=O)c2ccc(Cl)cc2)c2ccc(OC)cc12,-3,-12,-5,-38
COc1ccc(CNC(=O)c2cc(C3CC3)nc3c2cnn3C(C)C)cc1,-17,18,-16,-58
CCOC(=O)c1cnc2c(cnn2C)c1NCc1cccc(C(F)(F)F)c1,12,11,15,41*
O=C(c1cc(-c2ccc(Cl)cc2)n[nH]1)N1CCN(C(=O)c2ccco2)CC1,7,3,70*,10
O=C(CSc1nc2ccccc2[nH]1)Nc1cccc2c1OCCO2,13,41*,-18,-38
CC1=CC(=O)CC(C)(C)C1(O)/C=C/C(C)=C\C(=O)O (stereo unspecified),4,7,8,26
O=C(CSc1ncnc2c1oc1ccccc12)Nc1ccc(Cl)c(Cl)c1,-9,/,23,/
Cn1c(-c2c(N)n(Cc3ccc(Cl)cc3)c3nc4ccccc4nc23)nc2ccccc21,-13,-17,-13,-52
Cc1ccccc1NC(=O)CN1C(=O)CC(c2ccccc2)S(=O)(=O)c2ccccc21 (stereo unspecified),14,14,23,6
c1ccc(Cc2nnc(N3CCOCC3)c3ccccc23)cc1,14,34*,13,26
O=C(O)c1ccc(Cn2cnc3ccccc3c2=O)o1,9,6,-12,-16
CCOc1ccc(C(=O)Nc2cc(N3CCCS3(=O)=O)ccc2C)cc1,7,9,8,24
Cn1c(=O)c2c(nc(N3CCN(C(=O)c4ccco4)CC3)n2CCSc2nnnn2-c2ccccc2)n(C)c1=O,8,12,2,37*
Cc1csc(-c2[nH]ncc2-c2ccsc2)n1,11,34*,13,24
Cc1ccc(NC(=O)CNC(=O)c2cc3ccccc3o2)cc1F,8,3,-5,-9
COc1ccc(CN2C(=O)N[C@@H](CCC(=O)Nc3cccc(Cl)c3)C2=O)cc1,10,15,14,26
CC1(C)OC2=C(C(=O)c3cc(O)cc(O)c3C2=O)c2cc(CO)c(O)cc21,21,27,82*,0
OC(c1ccccn1)c1c[nH]c2ccccc12 (stereo unspecified),-13,-18,-10,-26

# Compound activity deposited in PubChem by Buhrlage Lab, Dana-Farber Cancer Institute and Novartis Institutes for BioMedical Research (Cambridge, Mass).
